In the library only some 12% were active in any assay of this set; here they are far more common.
Pf growth 96h: P. falciparum growth inhibition at 96 hour, primary screen for plastid delayed-death inhibitors | P. falciparum luciferase reporter growth, 96 h | Potency, µM (top dose mostly 28.7 µM), hits mostly inhibitors | 320,000 tested, 6.9% active | AID 504834
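Cell-based qHTS: luciferase-tagged P. falciparum in erythrocytes (2% hematocrit, 0.05% parasitemia final) incubated with compounds for 96 hours, 37 C, 5% CO2; luciferase detection reagent then added and luminescence measured.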
NS1 inh: influenza NS1 inhibition; Potency, µM (titrated, usually from 46.1 µM); 270,000 tested, 0.4% active; AID 2326; calls by dose curve; also: actives are rising curves; nearly all actives have a fitted effect of over 50% in size
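Growth recovery, yeast-based: influenza A NS1 expressed in S. cerevisiae causes slow growth, and suppressors are detected by OD600. The parent strain without NS1 is used as positive control.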
AMA1-RON2 inh: inhibitors of Plasmodium falciparum AMA1-RON2 interaction; AlphaScreen AMA1-biotinylated RON2 peptide binding; Potency, µM (top dose mostly 58.2 µM), hits mostly inhibitors; 360,000 tested, 0.2% active; AID 720542; also: nearly all actives have a fitted effect of over 45% in size
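AMA1 (3D7) with his tag at 25 nM final met compounds first, then biotinylated RON2 peptide at 25 nM; detection used donor plus acceptor beads, 10 µg/mL apiece, read by AlphaScreen after 30 min at room temperature.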
Pf growth 48h: P. falciparum growth inhibition at 48 hours (one generation). P. falciparum luciferase growth in erythrocytes, 48 h. Potency, µM (top dose mostly 28.7 µM), actives largely listed as inhibitors. 310,000 tested, 5.9% active
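Erythrocytes infected with P. falciparum carrying an integrated firefly luciferase reporter (2% hematocrit, 0.1% parasitemia final) were exposed to compounds in RPMI 1640 with 0.5% Albumax at 37 C, 5% CO2. Growth inhibition was scored as reduced luminescence.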
SARS PLP yeast: SARS-CoV PLP inhibition in yeast; Potency, µM (highest dose often 32.9 µM), most hits filed as activators; S. cerevisiae expressing SARS-CoV PLpro, growth rescue; AID 485353; 330,000 tested, 0.19% active; calls by dose curve; also: nearly all actives have a fitted effect of over 55% in size
HCV inhibitor: blocks hepatitis C virus; 340,000 tested, 3.4% active; Potency, µM (titrated, usually from 41.8 µM), actives largely listed as inhibitors; Huh7.5.1 HCVcc-Cre infection, luciferase reporter, 44 h
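1,000 cells/well; 4 h culture; + compound; + HCVcc-Cre (~0.5 moi); 44 h; luciferase substrate, RT 15 min; read 15 sec.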
HCV confirm: HCV inhibition, cherry-pick confirmation. HCVcc-Cre infectious virus cell assay, luciferase, inhibition. 640 tested, 78% active. AID 720575. shares compounds with HCV inhibitor. Potency, µM (highest dose often 41.8 µM), actives largely listed as inhibitors; also: nearly all actives have a fitted effect of over 80% in size
HCV host tox: toxic to HCV host cells, flagging false HCV inhibitors. shares compounds with HCV inhibitor. 640 tested, 22% active. Potency, µM (doses to about 41.8 µM), actives largely listed as inhibitors. HCV host cell line cytotoxicity counterscreen. AID 720576;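 also: 44 h compound exposure; nearly all actives have a fitted effect of over 55% in size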
Each line names hits and unclear results; the compound was inactive in the other large screens (follow-up assays come after a bar, where shown); ! = not active in a repeat. Unless noted, calls follow the shape of the dose curve; as a rule, active = well fitted curve in the direction sought with a large enough effect; inconclusive = small, poorly fitted or top-dose-only effect, or another doubt; inactive = no such curve, though single readings can be large; an effect the other way counts as inactive or inconclusive.

COc1ccc2c(C)cc(SCc3c(C)noc3C)nc2c1	HCV inhibitor 6.3µM | HCV confirm 22µM | HCV host tox inactive
CN(C)c1nc(Cl)nc(N(C#N)CCOc2ccccc2)n1	Pf growth 48h inconclusive, HCV inhibitor inconclusive (no result: NS1 inh)
CCN(CC)S(=O)(=O)c1ccc2c(c1)C(=NO)c1cc(S(=O)(=O)N(CC)CC)ccc1-2	Pf growth 96h 8.3µM, Pf growth 48h 9.3µM, HCV inhibitor 4.5µM | HCV confirm 7µM | HCV host tox inconclusive
Cc1ccc2sc(N(CCCN(C)C)C(=O)c3ccc(Br)s3)nc2c1C	Pf growth 96h inconclusive, AMA1-RON2 inh 25µM, Pf growth 48h inconclusive, HCV inhibitor 7.1µM (no result: NS1 inh) | HCV confirm inconclusive | HCV host tox inactive
COc1ccc(C(=O)N2C[C@H]3C[C@@H](C2)c2cccc(=O)n2C3)cc1OC	none
CCOC(=O)c1c(C)nc2c3ccccc3ccn12	HCV inhibitor 7.1µM | HCV confirm inactive | HCV host tox inactive
Cc1onc(-c2ccccc2)c1-c1nnc(-c2ccccc2C(F)(F)F)o1	HCV inhibitor inconclusive | HCV confirm 25µM | HCV host tox inactive
Cc1cccc(C(=O)N=c2c(C#N)cc3c(=O)n4cccc(C)c4nc3n2Cc2ccco2)c1	Pf growth 96h 13µM, AMA1-RON2 inh inconclusive, HCV inhibitor 5.6µM (no result: Pf growth 48h) | HCV confirm 4µM | HCV host tox inactive
Cc1cc(C)nc(SCC(=O)NCC2COc3ccccc3O2)n1 (stereo unspecified)	none (no result: NS1 inh)
COc1ccc(-c2csc(NC(=O)C3CSC4(C)CCC(=O)N34)n2)c(OC)c1 (stereo unspecified)	Pf growth 96h inconclusive, HCV inhibitor 8.9µM (no result: NS1 inh) | HCV confirm 28µM | HCV host tox inactive
CNc1ccc2nc3ccccc3[n+](C)c2c1	Pf growth 96h 0.17µM, AMA1-RON2 inh inconclusive, Pf growth 48h 0.17µM, HCV inhibitor 3.2µM | HCV confirm 13µM | HCV host tox 14µM
Cc1nnsc1C(=O)NC1CCCc2c1cnn2-c1ccc(C(C)(C)C)cc1 (stereo unspecified)	Pf growth 96h inconclusive, Pf growth 48h inconclusive, HCV inhibitor 1.6µM | HCV confirm 3.1µM | HCV host tox 5.6µM
Cc1c(CN2CCN(CC(C)(C)C)C(CCO)C2)[nH]c2ccccc12 (stereo unspecified)	Pf growth 96h inconclusive, Pf growth 48h inconclusive, HCV inhibitor inconclusive
Oc1ccc(Br)cc1-c1ccn[nH]1	HCV inhibitor inconclusive | HCV confirm inactive | HCV host tox inactive
O=c1oc(C2(O)CCCCC2)cc2ccc(-c3ccc4[nH]ccc4c3)cc12	HCV inhibitor 1.1µM (no result: Pf growth 96h, NS1 inh, Pf growth 48h) | HCV confirm inconclusive | HCV host tox inactive
CCc1nc2ccc(C(=O)N3CCN(C(C)=O)CC3)cn2c1N(C)C(=O)c1cccc(OC)c1	none (no result: Pf growth 96h, NS1 inh, Pf growth 48h, SARS PLP yeast, HCV inhibitor)
Fc1ccc(C(c2nnnn2Cc2cccs2)N2CCN(c3ccccc3)CC2)cc1 (stereo unspecified)	AMA1-RON2 inh inconclusive, Pf growth 48h inconclusive, HCV inhibitor inconclusive
C[C@H]1C[C@@H]2[C@H]([C@@H](O)C[C@@]3(C)[C@H]2CC[C@]3(O)C(=O)CO)[C@@]2(C)C=CC(=O)C=C12	Pf growth 96h inconclusive, NS1 inh inconclusive, HCV inhibitor 5.6µM! | HCV confirm inactive | HCV host tox inactive
CCN(CC)S(=O)(=O)c1ccc(C)c(C)c1	Pf growth 96h inconclusive (no result: Pf growth 48h)
O=C(CN1CCN(S(=O)(=O)c2ccc(Br)cc2)CC1)N/N=C/c1ccccc1C(=O)O	none
Cc1cc(C(=O)N/N=C/c2ccc(O)c(O)c2O)c(C)n1-c1ccccc1	Pf growth 48h 12µM, HCV inhibitor 5.6µM (no result: NS1 inh) | HCV confirm 13µM | HCV host tox inconclusive
Cc1cc(-c2ccccc2)nc(N/N=C/c2ccccc2)n1	HCV inhibitor inconclusive
N#CCCCCN1CCCC1	none
CC1=C(C(=O)OC2CCCCCC2)C(c2ccc(C)o2)C2=C(CCCC2=O)N1 (stereo unspecified)	Pf growth 48h inconclusive, HCV inhibitor inconclusive
Clc1ccc2c(c1)C(OC1CN3CCC1CC3)c1ccccc1CS2 (stereo unspecified)	Pf growth 96h inconclusive, Pf growth 48h inconclusive, HCV inhibitor 10µM | HCV confirm 16µM | HCV host tox inconclusive
CCOc1ccccc1NC(=O)NC1CCCc2ccccc21 (stereo unspecified)	HCV inhibitor inconclusive | HCV confirm 7.9µM | HCV host tox inactive
Cc1cccc(CS(=O)(=O)c2ncc(Cl)c(C(=O)Nc3c(C)cccc3C)n2)c1	HCV inhibitor 6.3µM | HCV confirm 10µM | HCV host tox 28µM
Cc1ccc(-n2c(N)c(C(=O)Nc3ccccc3F)sc2=S)cc1C	Pf growth 96h inconclusive, HCV inhibitor inconclusive (no result: NS1 inh)
COC(=O)c1ccc(CN2CCc3ccc(NC(=O)c4ccncc4)cc3C2)cc1	Pf growth 48h inconclusive, HCV inhibitor 8.9µM | HCV confirm 14µM | HCV host tox inconclusive
Nc1ncnc2c1ncn2[C@@H]1O[C@H](C(=O)N(CCC2=CCCCC2)CC2CC2)[C@@H](O)[C@H]1O	none (no result: Pf growth 96h, NS1 inh, Pf growth 48h, SARS PLP yeast, HCV inhibitor)
CC1CCN(CCCCOc2ccccc2-c2ccccc2)CC1	Pf growth 48h 10µM, HCV inhibitor inconclusive | HCV confirm 20µM | HCV host tox inactive
COc1cc(C)c(C(=O)Oc2cc(C)c(C(=O)O)c(O)c2)c(O)c1	HCV inhibitor 0.79µM | HCV confirm inactive | HCV host tox inactive
COc1ccc(-c2ccccc2)cc1NC(=O)c1cccs1	HCV inhibitor 7.9µM | HCV confirm 20µM | HCV host tox inactive
Cc1cc(Nc2cccc(F)c2)nc(-c2ccccc2O)n1	Pf growth 48h inconclusive, HCV inhibitor 4.5µM | HCV confirm 7.9µM | HCV host tox inactive
COc1ccc(Br)cc1CSC(=N)N	Pf growth 48h inconclusive, HCV inhibitor inconclusive
CN(C)C(=O)COc1ncnc2scc(-c3ccc(F)cc3)c12	Pf growth 48h inconclusive (no result: NS1 inh)
Cc1ccc2c(c1)c1c(n2CC(O)CNC2CCCCC2)CCCC1 (stereo unspecified)	AMA1-RON2 inh inconclusive, Pf growth 48h 2.9µM, HCV inhibitor 4.5µM | HCV confirm 13µM | HCV host tox inactive
O=C(Nc1ncccc1O)c1ccc(S(=O)(=O)NCc2ccco2)cc1	none (no result: Pf growth 96h, NS1 inh, Pf growth 48h, SARS PLP yeast, HCV inhibitor)
Cc1cc(C)nc(NCc2ccc(Cl)cc2)n1	Pf growth 48h inconclusive
CSc1ccccc1NC(=O)CSCc1ccc(C)cc1	Pf growth 96h inconclusive, Pf growth 48h inconclusive
CN(C(=O)c1c(O)c2ccccc2n(C)c1=O)c1ccccc1	none (no result: NS1 inh, AMA1-RON2 inh, SARS PLP yeast, HCV inhibitor)
Cc1cc(C(=O)COC(=O)c2ccc(O)cc2O)c(C)n1-c1ccccc1	HCV inhibitor inconclusive (no result: NS1 inh) | HCV confirm 18µM | HCV host tox inactive
Cc1ccc(NC(=O)COc2ccc(Br)cc2CO)cc1	Pf growth 96h inconclusive, HCV inhibitor inconclusive (no result: Pf growth 48h)
Cc1nnc(NC(=O)CSCc2cc(=O)c3ccccc3[nH]2)s1	none (no result: NS1 inh, AMA1-RON2 inh, HCV inhibitor)
CC(=O)OC1CC2CCC1(C)C2(C)C (stereo unspecified)	none (no result: NS1 inh, AMA1-RON2 inh, SARS PLP yeast, HCV inhibitor)
COc1ccccc1C(=O)NNC(=O)C1CCCO1 (stereo unspecified)	none
COc1ccc(OC)c(NC(=O)Cc2csc(NC(=O)Nc3ccccc3OC)n2)c1	Pf growth 48h inconclusive, HCV inhibitor 8.9µM (no result: NS1 inh) | HCV confirm 10µM | HCV host tox inactive
CCN(CC(=O)Nc1ccc([N+](=O)[O-])cc1OC)c1ccccc1	Pf growth 96h 9.3µM, Pf growth 48h inconclusive, HCV inhibitor 3.2µM | HCV confirm 14µM | HCV host tox inactive

Source: PubChem BioAssay
